Test results reported in the supplement of paper PMC11732987, “Enantioselective OTUD7B fragment discovery through chemoproteomics screening and high-throughput optimisation” (Communications Chemistry, 2025).

Columns and labels:
Experiment in all cases: log2 ratio of Biotin-Ahx-Ub-VS probe labelling (fragment/DMSO); higher = less target engagement (more negative = stronger competition), active = hit call of the paper (q ≤ 0.05, log2 ratio ≤ -1)
Conditions in all cases: compound concentration: 200 uM; treatment time: 3 h
[1] = target: T1, USP19 (UniProt O94966)
T1 sequence (whole entry): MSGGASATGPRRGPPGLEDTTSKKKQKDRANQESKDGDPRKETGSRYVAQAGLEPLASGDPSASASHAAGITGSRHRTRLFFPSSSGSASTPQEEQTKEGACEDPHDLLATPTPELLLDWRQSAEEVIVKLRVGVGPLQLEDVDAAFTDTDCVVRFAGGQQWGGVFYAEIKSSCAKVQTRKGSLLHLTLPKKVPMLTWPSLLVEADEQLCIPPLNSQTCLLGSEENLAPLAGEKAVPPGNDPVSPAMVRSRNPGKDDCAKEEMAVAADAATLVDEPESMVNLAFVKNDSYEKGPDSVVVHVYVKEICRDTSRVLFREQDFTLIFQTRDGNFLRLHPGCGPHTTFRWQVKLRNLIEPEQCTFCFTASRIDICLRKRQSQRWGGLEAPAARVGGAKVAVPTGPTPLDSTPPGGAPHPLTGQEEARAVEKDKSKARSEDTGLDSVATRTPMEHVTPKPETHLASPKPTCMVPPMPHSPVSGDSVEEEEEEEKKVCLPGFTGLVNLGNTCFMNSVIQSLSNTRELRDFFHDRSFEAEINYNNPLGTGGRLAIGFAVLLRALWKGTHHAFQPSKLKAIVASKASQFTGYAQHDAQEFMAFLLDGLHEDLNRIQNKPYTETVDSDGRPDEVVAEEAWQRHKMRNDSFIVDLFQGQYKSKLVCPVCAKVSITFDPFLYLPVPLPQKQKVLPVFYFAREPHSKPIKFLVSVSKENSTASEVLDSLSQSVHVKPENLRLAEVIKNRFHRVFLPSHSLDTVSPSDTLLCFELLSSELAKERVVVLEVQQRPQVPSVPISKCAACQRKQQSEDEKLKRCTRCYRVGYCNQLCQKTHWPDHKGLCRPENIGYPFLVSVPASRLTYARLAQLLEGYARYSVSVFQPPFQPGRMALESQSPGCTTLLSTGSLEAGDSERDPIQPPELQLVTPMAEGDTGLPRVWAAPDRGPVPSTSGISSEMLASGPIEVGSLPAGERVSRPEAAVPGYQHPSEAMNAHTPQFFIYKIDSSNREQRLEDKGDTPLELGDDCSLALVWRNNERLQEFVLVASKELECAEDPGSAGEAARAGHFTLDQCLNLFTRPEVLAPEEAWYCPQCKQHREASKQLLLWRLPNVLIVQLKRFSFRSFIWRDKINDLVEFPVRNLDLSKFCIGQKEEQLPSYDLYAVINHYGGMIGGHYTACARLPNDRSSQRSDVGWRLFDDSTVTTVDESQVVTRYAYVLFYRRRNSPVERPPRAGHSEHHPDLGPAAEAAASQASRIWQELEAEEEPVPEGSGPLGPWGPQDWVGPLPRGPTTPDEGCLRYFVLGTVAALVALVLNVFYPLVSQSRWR
Method in brief: (§1)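 Fragment (200 µM) or vehicle was incubated for 3 h with triplicate HEK293T lysate samples of 495 µg, which were then treated with Biotin-Ahx-Ub-VS at 0.5 µM final for 1 h. Labelled DUBs were enriched on NeutrAvidin, digested with LysC and trypsin, and analysed by diaPASEF LC-MS/MS. Values are average log2 fragment/vehicle ratios from an unpaired t-test on global-median-normalised Spectronaut label-free quantities, using proteins with ≥2 unique peptides.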

[2] = target: USP24 (UniProt Q9UPU5)
Chain of USP24 (Q9UPU5 whole entry): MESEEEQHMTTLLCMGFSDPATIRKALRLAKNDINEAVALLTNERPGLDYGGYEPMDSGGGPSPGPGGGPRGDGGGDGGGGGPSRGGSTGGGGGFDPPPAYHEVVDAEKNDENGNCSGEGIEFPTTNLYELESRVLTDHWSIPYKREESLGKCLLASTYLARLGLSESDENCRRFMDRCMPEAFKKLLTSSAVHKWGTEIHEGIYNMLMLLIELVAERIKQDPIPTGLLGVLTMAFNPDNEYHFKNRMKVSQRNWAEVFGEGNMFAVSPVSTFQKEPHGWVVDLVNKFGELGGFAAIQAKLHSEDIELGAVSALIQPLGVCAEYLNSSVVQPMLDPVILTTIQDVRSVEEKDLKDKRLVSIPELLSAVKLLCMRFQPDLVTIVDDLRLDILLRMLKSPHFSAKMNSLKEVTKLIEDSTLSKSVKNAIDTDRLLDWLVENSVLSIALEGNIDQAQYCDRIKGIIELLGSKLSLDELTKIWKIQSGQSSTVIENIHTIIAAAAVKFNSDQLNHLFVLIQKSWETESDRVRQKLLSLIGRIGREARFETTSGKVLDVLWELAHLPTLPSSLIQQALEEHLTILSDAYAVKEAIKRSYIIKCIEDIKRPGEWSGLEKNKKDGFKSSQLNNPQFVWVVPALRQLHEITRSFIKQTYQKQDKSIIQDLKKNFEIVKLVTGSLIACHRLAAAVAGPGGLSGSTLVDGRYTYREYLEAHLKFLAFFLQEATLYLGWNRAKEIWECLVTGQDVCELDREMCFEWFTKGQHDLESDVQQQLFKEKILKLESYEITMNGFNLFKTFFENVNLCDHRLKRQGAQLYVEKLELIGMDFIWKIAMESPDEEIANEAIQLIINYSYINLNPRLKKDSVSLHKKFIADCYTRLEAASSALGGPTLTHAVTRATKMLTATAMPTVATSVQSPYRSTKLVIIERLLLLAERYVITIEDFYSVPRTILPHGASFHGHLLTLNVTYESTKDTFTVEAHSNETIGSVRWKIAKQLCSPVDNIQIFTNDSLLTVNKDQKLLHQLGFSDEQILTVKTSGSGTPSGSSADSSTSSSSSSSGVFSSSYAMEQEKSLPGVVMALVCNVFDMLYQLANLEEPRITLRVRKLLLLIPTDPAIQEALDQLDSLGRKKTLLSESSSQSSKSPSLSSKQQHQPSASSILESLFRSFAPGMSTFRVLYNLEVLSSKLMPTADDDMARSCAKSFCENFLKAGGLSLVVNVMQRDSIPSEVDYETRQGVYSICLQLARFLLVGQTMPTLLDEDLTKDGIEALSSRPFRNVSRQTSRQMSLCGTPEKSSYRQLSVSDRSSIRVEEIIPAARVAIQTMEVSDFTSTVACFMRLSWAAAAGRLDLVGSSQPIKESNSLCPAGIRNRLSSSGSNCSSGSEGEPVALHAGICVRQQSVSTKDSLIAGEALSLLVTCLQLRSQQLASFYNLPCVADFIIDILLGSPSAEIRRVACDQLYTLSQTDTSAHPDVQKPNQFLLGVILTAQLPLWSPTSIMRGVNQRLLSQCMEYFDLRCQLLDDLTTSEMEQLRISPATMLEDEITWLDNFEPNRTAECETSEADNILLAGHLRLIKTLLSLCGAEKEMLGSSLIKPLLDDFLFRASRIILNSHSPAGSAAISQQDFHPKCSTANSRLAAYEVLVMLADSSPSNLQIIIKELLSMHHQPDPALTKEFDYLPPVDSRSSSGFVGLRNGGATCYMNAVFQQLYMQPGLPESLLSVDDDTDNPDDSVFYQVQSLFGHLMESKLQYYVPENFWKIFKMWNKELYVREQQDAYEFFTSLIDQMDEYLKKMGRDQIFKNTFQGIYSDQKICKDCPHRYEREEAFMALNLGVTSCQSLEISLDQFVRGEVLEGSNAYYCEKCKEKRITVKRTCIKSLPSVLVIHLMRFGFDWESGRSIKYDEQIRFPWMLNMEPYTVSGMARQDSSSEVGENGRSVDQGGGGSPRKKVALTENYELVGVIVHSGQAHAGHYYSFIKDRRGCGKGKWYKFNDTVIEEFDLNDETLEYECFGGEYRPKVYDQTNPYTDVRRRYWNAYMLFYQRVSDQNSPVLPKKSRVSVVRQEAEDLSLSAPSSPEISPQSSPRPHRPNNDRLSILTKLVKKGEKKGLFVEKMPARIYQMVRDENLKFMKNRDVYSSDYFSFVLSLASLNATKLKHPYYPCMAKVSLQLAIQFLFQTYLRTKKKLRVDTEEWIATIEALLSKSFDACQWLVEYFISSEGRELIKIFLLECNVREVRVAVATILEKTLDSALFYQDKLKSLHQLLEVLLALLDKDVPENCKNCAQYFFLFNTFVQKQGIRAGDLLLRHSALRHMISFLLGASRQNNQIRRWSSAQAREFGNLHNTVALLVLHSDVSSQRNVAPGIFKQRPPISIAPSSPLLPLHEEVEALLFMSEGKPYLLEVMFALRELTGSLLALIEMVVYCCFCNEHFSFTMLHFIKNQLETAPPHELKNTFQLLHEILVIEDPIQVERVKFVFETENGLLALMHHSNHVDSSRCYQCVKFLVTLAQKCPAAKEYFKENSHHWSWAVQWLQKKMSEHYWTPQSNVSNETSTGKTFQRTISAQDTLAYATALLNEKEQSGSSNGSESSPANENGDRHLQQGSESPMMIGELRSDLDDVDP
Method in brief: as §1

[3] = target: T2, USP25 (UniProt Q9UHP3)
T2 sequence (whole entry): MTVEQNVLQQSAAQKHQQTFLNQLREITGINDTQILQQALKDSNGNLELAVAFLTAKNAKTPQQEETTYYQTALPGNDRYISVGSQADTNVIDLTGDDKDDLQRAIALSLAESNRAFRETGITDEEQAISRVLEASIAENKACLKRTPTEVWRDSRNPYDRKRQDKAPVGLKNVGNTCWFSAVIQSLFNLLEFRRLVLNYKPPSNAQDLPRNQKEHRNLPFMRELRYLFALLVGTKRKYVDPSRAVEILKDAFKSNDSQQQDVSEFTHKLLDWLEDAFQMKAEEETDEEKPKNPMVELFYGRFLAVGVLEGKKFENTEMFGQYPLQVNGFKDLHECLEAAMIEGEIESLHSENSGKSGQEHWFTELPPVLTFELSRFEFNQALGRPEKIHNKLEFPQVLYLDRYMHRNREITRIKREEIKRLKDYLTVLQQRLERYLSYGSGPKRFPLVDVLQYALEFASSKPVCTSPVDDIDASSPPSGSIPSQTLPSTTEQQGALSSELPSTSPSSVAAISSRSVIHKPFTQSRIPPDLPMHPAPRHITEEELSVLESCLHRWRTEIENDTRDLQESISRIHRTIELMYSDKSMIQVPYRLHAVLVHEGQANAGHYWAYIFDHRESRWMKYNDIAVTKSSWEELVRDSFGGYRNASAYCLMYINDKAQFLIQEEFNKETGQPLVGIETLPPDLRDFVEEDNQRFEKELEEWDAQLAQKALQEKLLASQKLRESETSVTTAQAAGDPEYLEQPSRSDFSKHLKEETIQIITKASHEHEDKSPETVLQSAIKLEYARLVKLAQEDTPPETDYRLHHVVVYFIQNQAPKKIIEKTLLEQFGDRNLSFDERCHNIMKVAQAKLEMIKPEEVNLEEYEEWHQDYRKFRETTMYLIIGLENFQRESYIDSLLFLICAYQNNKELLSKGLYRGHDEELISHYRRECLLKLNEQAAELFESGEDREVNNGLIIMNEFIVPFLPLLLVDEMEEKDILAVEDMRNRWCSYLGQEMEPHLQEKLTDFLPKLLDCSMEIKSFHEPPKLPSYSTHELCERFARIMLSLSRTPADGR
Method in brief: as §1

[4] = target: T3, USP28 (UniProt Q96RU2)
T3 sequence (whole entry): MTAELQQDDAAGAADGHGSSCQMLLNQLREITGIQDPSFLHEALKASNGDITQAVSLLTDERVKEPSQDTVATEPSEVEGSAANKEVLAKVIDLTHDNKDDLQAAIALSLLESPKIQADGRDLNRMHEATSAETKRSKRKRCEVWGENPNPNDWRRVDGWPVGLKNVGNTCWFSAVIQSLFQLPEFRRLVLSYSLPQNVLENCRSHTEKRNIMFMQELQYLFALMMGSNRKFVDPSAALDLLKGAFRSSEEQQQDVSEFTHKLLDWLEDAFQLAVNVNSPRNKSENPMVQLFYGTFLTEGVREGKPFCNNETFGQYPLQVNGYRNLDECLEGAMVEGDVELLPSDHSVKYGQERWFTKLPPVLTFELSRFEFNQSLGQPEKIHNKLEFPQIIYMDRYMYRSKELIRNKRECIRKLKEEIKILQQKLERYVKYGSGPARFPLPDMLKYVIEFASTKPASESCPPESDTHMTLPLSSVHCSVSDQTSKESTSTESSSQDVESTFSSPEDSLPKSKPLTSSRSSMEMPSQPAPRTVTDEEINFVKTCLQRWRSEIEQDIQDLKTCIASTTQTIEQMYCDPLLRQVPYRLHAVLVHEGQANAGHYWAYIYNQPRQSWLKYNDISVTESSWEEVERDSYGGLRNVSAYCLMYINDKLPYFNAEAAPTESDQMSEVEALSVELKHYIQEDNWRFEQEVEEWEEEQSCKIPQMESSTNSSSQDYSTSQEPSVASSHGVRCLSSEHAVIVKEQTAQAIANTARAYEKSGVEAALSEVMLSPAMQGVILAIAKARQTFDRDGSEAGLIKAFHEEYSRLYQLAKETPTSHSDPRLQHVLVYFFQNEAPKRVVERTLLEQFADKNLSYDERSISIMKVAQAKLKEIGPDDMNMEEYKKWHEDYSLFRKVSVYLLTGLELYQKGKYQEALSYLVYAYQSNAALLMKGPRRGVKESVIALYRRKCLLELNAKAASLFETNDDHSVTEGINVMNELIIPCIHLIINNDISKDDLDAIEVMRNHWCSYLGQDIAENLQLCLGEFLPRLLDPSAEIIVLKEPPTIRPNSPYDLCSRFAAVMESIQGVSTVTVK
Method in brief: as §1

Measured: log2 ratio of Biotin-Ahx-Ub-VS probe labelling

O=C(CCl)NCCc1ccc(F)cc1
inactive: [1] -0.131 | [2] -0.0496 | [3] -0.326 | [4] -0.328
